Screening data: PubChem, The Scripps Research Institute Molecular Screening Center
The entries come from a sample that favours hits as a whole.
TTR transcr act = increases transthyretin transcription | SH-SY5Y TTR promoter Gaussia luciferase, luminescence; 100% = recombinant luciferase protein wells | activation, % at 16.7 µM | 92,000 tested, 1.3% active | AID 1117267;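 active = activation above the mean of all tested compounds plus 3 SD, cut at about 9.5% in these data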;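 also: cells exposed to compounds for one day before reading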
HuH7 TTR inh = HuH7 TTR transcription inhibition, counter-screen; shares compounds with TTR transcr act; HuH7 TTR promoter-Gaussia luciferase reporter, luminescence; inhibition, % at 16.7 µM; 1,100 tested, 4% active;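 active = average inhibition above the solvent-only control wells' mean plus 3 SD, cut at about 15% in these data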;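 also: inhibitors lower well luminescence so higher value means more inhibition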
TTR act confirm = confirmation of human transthyretin transcription activators; SHSY5Y TTR promoter Gaussia luciferase, luminescence; 100% = purified Lucia enzyme wells, no cells; AID 1117280; shares compounds with TTR transcr act; 1,100 tested, under 10 active; activation, % at 16.7 µM;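 active = mean activation above a set limit taken from the earlier primary screen, cut at about 11% in these data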
Each line names hits and unclear results; the compound was inactive in the other large screens (follow-up assays come after a bar, where shown).

CCC(CC)n1c(C)cc(=O)n1C(CC)CC	none
CCOC(=O)C1=C(c2ccccc2)OC(N)=C(C#N)C1C1CCCCC1 (configuration not stated)	none
Cc1ccc2cc([N+](=O)[O-])ccc2n1	none
CCN(C(=O)[C@@H](C1CC1)[C@@H](O)c1ccc(C(C)=O)cc1)c1ccccc1	none
Cc1ccc(S(=O)(=O)Nc2ccc3c(c2)C(=O)N([C@H](C)CO)C[C@H](C)[C@@H](CN(C)C(=O)Nc2ccc(C(F)(F)F)cc2)O3)cc1	none
O=C(Nc1cc(Cl)ccc1N1CCOCC1)c1ccc2c(c1)OCCO2	none
CN(Cc1ccccc1)C(=O)OCc1cn(Cc2cccc(C(F)(F)F)c2)nn1	none
Cc1cc(=O)oc(C)c1C(=O)Nc1cccnc1Cl	none
N#Cc1cccc(NC(=O)CN2NS(=O)(=O)c3ccccc3C2=O)c1	TTR transcr act 11 | HuH7 TTR inh inactive | TTR act confirm inactive
Cc1ccc(S(=O)(=O)NNC(=O)C2CCN(S(=O)(=O)c3ccc(C)cc3)CC2)cc1	none
C[C@H]1CN([C@@H](C)CO)C(=O)CCCn2cc(nn2)CO[C@@H]1CN(C)S(=O)(=O)c1cn(C)cn1	none
Cc1ccc(N(CC(=O)NC(C)(C)C)C(=O)CCC(=O)Nc2nccs2)cc1C	TTR transcr act 9.7 | HuH7 TTR inh inactive | TTR act confirm inactive
c1ccc(-c2ccc(CNc3nc(-c4ccccn4)nnc3-c3ccccc3)cc2)cc1	none
O=[N+]([O-])c1ncccc1OCCOc1ccc(Cl)cc1Cl	none
CCN1C(=NCCc2ccc([N+](=O)[O-])cc2)N[C@@H](c2ccccc2)[C@H](C(=O)OC)[C@H]1C	none
O=C(Nc1ccccc1C(F)(F)F)OC1CC2CC1[C@H]1CCCCN1C2 (some centres not stated)	none
O=C(O)c1cc([N+](=O)[O-])ccc1-c1ccc([N+](=O)[O-])cc1C(=O)O	none
CC(C)(C)NC(=O)C(c1cccnc1)N(C(=O)c1cccs1)c1ccc(C(C)(C)C)cc1 (configuration not stated)	none
CN1OC[C@@H]2CN(CC3CCCCC3)[C@H](c3ccc(-c4ccc(C#N)cc4)cc3)C[C@@H]21	none
CN(C)Cc1n[nH]c(=O)c2ccccc12	TTR transcr act 26 | HuH7 TTR inh inactive | TTR act confirm inactive
CCC(CC)NC(=O)CSc1nnc(-c2ccc(OC)cc2)n1C(C)C	none
Cc1ccc(-c2n[nH]c(=S)n2/N=C/c2cccs2)cc1	TTR transcr act 14 | HuH7 TTR inh inactive | TTR act confirm inactive
COc1ccc(-n2nc(C(=O)NCC(=O)NCc3ccco3)c3ccccc3c2=O)cc1	none
COc1ccc(C(C)(C)C)cc1S(=O)(=O)NCC1CCCO1 (configuration not stated)	none
CCC[C@H]1[C@@H](NC(=O)c2cccc(N(C)C)c2)CC[C@@]23CCCN2C(=O)CCC[C@@H]13	none
CCCC1CCC2(CCCN2CCOC(=O)Nc2ccccc2C)CC1 (configuration not stated)	none
Cc1cc(Nc2ccc3c(c2)OCCO3)c2cccc(C)c2n1	none
COC1OC(O)C(NC(=O)C(F)(F)F)CC1O (configuration not stated)	none
CCOC(=O)C1C(=O)CC(C)(O)C(C(=O)OCC)C1c1ccc(Br)cc1 (configuration not stated)	none
O=C(NCC(c1ccco1)N1CCCC1)c1ccc(-n2cccn2)cc1 (configuration not stated)	none
COc1ccc(-c2nc(-c3ccncc3)no2)cc1OC	none
COc1ccc(/C=C/S(=O)(=O)NCC(C)C)c(CNC(=O)OC(C)(C)C)c1	none
O=C(NCc1ccncc1)c1nc(-c2cccs2)no1	none
C[C@H]1CN([C@@H](C)CO)C(=O)c2cc(C3=CCCC3)cnc2O[C@@H]1CN(C)C(=O)c1ccncc1	none
CCCCC(c1nnnn1C1CCCC1)N1CCN(C2CCCC2)CC1 (configuration not stated)	TTR transcr act 17 | HuH7 TTR inh inactive | TTR act confirm inactive
CC[C@]12c3[nH]c4cc(-c5ccco5)ccc4c3CCN1C(=O)[C@@H](CC(=O)NCCC1=CCCCC1)C[C@@H]2C(=O)N1CCN(C(=O)C2CC2)CC1	none
COc1ncnc2c1ncn2CCCNCCCN1CCCC1=O	TTR transcr act 15 | HuH7 TTR inh inactive | TTR act confirm inactive
O=C1CN(C(=O)C2CCCCC2)C=CN1CCc1ccccc1Br	none
CCN(CC)S(=O)(=O)c1cc(NS(=O)(=O)c2cccc(Cl)c2Cl)ccc1C	none
CCOc1ccc(CCN2C(=S)N([C@@H](Cc3ccc(O)cc3)CN3CCC[C@@H]3CN3C(=S)NC[C@@H]3CC(C)C)C[C@@H]2CC(C)C)cc1	none
Brc1cccc(Cn2ccc3ccc(-c4ccc5ccn(Cc6cccc(Br)c6)c5c4)cc32)c1	none
COC(=O)[C@]12C[C@H](CC(=O)NCCC(C)C)C(=O)N(Cc3cccc4ccccc34)C1=C[C@H](C(C)(C)C)O[C@@H]2C	none
O=S(=O)(NCc1cc(-c2ccc(Cl)cc2)no1)c1ccc(Cl)cc1	none
COc1cccc(CNc2ccc(F)c(Cl)c2)c1O	TTR transcr act 13 | HuH7 TTR inh inactive | TTR act confirm inactive
O=C(CCCc1ccccc1)N1CCN(C2CCCCC2)CC1	none
O=[N+]([O-])c1ccc(CN2CCOCCOCCN(Cc3ccc([N+](=O)[O-])cc3Cl)CCOCC2)c(Cl)c1	none
O=S(=O)(Cc1cc(-c2ccc(Cl)cc2)no1)c1ccccc1	TTR transcr act 12 | HuH7 TTR inh inactive | TTR act confirm inactive
CC(C)(C)OC(=O)N1CCC(N[C@@H](Cc2c[nH]c3ccccc23)C(=O)NCC(c2ccccc2)c2ccccc2)(C(=O)NC2CCCCC2)CC1	none
S=c1[nH]nc(-c2ccccc2)n1Cc1ccccc1	none
C=CCN(C(=O)[C@@H](C1CC1)[C@@H](O)c1ccc(Cl)cc1)c1ccccc1	none
C[C@H](CO)N1C[C@H](C)[C@@H](CN(C)C(=O)Nc2ccccc2F)OCc2cnnn2CCCC1=O	none
COc1cccc(C2c3c(ncn(-c4ccccc4)c3=N)Oc3ccc4ccccc4c32)c1OC (configuration not stated)	none
COC(=O)Cn1ncn2c(cc3oc(C)cc32)c1=O	TTR transcr act 25.2 | HuH7 TTR inh inactive | TTR act confirm inactive
O=C1CN(C(=O)NCC(=O)N[C@@H](C(=O)O)c2ccccc2)c2ccccc2N1	none
CCOC(=O)N1CCN(C(=O)C[C@H]2C[C@@]3(C(=O)OC)C(=C[C@H](COCc4ccccc4)O[C@@H]3C)N(Cc3ccco3)C2=O)CC1	none
CCOc1cc(CN2CCC(CO)(Cc3cccc(C(F)(F)F)c3)CC2)ccc1OC	none
CCN1C(=O)c2cccc3c(NC(=O)c4ccc(S(=O)(=O)N(C)C)cc4)ccc1c23	TTR transcr act 9.9 | HuH7 TTR inh inactive | TTR act confirm inactive
COC(=O)c1ccc(NC(=O)c2cccc(NC(=O)c3ccccc3)c2)cc1	none
Cc1cc(C)c2c(N)c3cccc(C)c3nc2n1	TTR transcr act 12 | HuH7 TTR inh inactive | TTR act confirm inactive
Cc1cc2nc(-c3cccc(Br)c3)c(CC3CCCCC3)n2c(C)c1Br	none
O=c1[nH][nH]c(=O)c(Cl)c1Cl	TTR transcr act 11.7 | HuH7 TTR inh inactive | TTR act confirm inactive
Cc1ccc(Nc2cc(C)nc3ncnn23)c(C)c1	none
COC(=O)CCCNC(=O)c1ccc2nc(Cc3ccc(OC)cc3)oc2c1	none
O=C1C=CC(=O)N1c1ccc2c(c1)C(NC(=O)C(F)(F)F)c1ccccc1-2 (configuration not stated)	none
C[C@@H]1CN([C@H](C)CO)S(=O)(=O)c2ccc(Br)cc2O[C@H]1CN(C)C(=O)C1CCCCC1	none
CC(C)S(=O)(=O)c1cnc(-c2ccccn2)nc1N	none
COc1cccc(N(C)C(=O)[C@@H](C)[C@@H](O)c2ccc(C(C)=O)cc2)c1	none
